# Screening results: PubChem BioAssay, several laboratories
# A selection: hits, their analogues and other compounds. The true share with any hit is near 2%.
# PG9 Ab binder – binds the HIV-1 gp120 antibody PG9. TR-FRET gp120-PG9 antibody binding. inhibition, % at 6.7 µM. 0.43% of 360,000 active; in the data active means inhibition above about 8.5%
# NR1D1 modulator – modulators of human Rev-erb alpha DNA binding | P20393 | Rev-erbα–FITC-DNA binding, fluorescence polarization, 90 min | activity, % at 10 µM | 0.79% of 370,000 active;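 active means activity above about 14%, limit read from the data; passing the limit was not always enough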;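 further: 0% = DMSO wells with 35 nM protein and 100% = DMSO wells with 750 nM protein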
# Granule exo inh – lytic granule exocytosis inhibition; 0.66% of 360,000 active; AID 651702; inhibition, % at 10 µM; TALL-104 LAMP-1 surface exposure, flow cytometry; cells stimulated with thapsigargin and PMA;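 active means inhibition above about 55%, limit read from the data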
# ABCB6 inh MLPCN – human ABCB6 transporter inhibition. Q9NP58. K562-ABCB6 porphyrin accumulation, flow cytometry, 1 h; active compounds read low. fluorescence ratio to DMSO, % at 10 µM. 0.19% of 360,000 active;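 active means fluorescence ratio to DMSO below 75%, the collection mean minus 3 SD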;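 further: signal is porphyrin accumulated inside mitochondria; 100% equals median channel fluorescence of DMSO control wells; lower ratio means ABCB6 inhibition with less porphyrin fluorescence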
# Target sequence (Q9NP58 whole entry, looked up): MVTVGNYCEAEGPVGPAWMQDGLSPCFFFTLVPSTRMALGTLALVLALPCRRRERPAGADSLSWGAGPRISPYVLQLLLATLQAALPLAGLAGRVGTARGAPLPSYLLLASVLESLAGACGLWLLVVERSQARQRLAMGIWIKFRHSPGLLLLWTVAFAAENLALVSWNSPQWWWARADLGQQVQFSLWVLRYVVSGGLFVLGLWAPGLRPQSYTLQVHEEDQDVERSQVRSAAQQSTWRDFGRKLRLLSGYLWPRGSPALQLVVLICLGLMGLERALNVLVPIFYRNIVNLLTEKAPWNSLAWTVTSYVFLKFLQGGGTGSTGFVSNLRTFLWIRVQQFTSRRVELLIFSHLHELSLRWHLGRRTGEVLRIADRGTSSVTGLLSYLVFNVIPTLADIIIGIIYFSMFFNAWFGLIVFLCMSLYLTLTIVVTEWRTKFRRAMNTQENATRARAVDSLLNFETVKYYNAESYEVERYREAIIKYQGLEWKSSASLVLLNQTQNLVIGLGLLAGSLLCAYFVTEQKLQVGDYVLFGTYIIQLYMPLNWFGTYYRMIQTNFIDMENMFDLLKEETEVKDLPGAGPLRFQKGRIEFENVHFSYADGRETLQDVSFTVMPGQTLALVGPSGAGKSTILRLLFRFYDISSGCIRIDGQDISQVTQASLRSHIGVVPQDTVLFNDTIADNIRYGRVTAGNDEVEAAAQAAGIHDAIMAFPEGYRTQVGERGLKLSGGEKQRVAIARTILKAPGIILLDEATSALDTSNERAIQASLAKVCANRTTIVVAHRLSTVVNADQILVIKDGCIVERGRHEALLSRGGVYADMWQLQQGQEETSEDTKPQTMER
# VLA-4 inh – inhibition in a human VLA-4 binding assay; VLA-4 expressing cells, ligand binding flow cytometry; inhibition, % (about 7 µM as worked out from the volumes in the protocol); 0.2% of 330,000 active; AID 2557; in the data active means inhibition above about 50%
# Exocytosis CP01 – lytic granule exocytosis inhibition | shares compounds with Granule exo inh | AID 651954 | inhibition, % at 10 µM | 11% of 1,500 active | TALL-104 cells, LAMP-1 externalization, flow cytometry; stimulated with PMA plus thapsigargin; in the data active means inhibition above about 60%;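 further: 0% = stimulated vehicle wells and 100% = unstimulated wells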
# * hit, by the source's call; nt = no result shown.
SMILES,PG9 Ab binder,NR1D1 modulator,Granule exo inh,ABCB6 inh MLPCN,VLA-4 inh,Exocytosis CP01
CC(C)NC(=O)CCn1nnc(-c2cccs2)n1,nt,7,nt,nt,nt,nt
CCCC1CCC2(CC1)CCC2OC(=S)Nc1ccccc1C(F)(F)F (configuration not stated),nt,6,nt,nt,nt,nt
O=C(CCN1CCc2ccccc2CC1)c1ccc2c(c1)OCCO2,-1,0,101*,100,18,78*
O=C1c2ccccc2NC(c2ccc(-c3cccc(F)c3)o2)N1O (configuration not stated),-1,-20,-4,88,8,nt
Cc1cc(OC(C)C(=O)N2CCN(c3ccc(F)cc3)CC2)c2c(C)c(C)c(=O)oc2c1 (configuration not stated),-1,-3,64*,100,-6,-12
COc1ccc(OC)c(Nc2cc(C)nc3ccc(C)cc23)c1,-2,0,56*,94,8,-12
CCN(CC)CCC(=O)N1C/C(=C/c2ccccc2)C(=O)/C(=C\c2ccccc2)C1,-2,-6,79*,95,nt,30
Cc1ccc(Cc2c(-c3ccc(Br)cc3)nc3ccc(Cl)cn23)cc1,1,-2,-2,103,nt,nt
CCOc1cccc2sc(N(CCN(C)C)C(=O)c3cc4ccccc4cc3OC)nc12,-1,0,59*,97,7,15
CCOC(=O)C1CCN(Cc2cc(Cl)c3ccccc3c2O)CC1,nt,nt,78*,100,-3,0
O=C(COC(=O)Cc1c[nH]c2ccccc12)NC1CCCCC1,-3,1,77*,96,-2,-3
CC(=NN1CCN(Cc2ccccc2Cl)CC1)c1ccc(O)cc1,nt,-2,nt,nt,nt,nt
Cc1c(C(=O)N(Cc2ccc(Cl)cc2)C2CCS(=O)(=O)C2)oc2ccccc12 (configuration not stated),3,6,74*,94,5,-12
COc1ccccc1N(CC(=O)NC1CCCC1)S(=O)(=O)c1ccc(C)cc1,1,-3,16,96,4,nt
CCNC(=S)NNC(=O)CSc1nnc(SCc2cccc3ccccc23)s1,nt,-5,nt,nt,nt,nt
CS(=O)(=O)N1CCN(c2ccc(NC(=O)c3ccc(-c4ccc(Cl)cc4)o3)cc2)CC1,0,-6,-5,104,-4,nt
CCOC(=O)C1CCCC12Nc1cccc3cccc(c13)N2 (configuration not stated),-12,-4,86*,95,nt,-14
Cc1cc(NC(=O)CSc2nc(-c3cccnc3)ccc2C#N)no1,-1,-1,-4,107,4,nt
CCOC(=O)c1c(NC(=O)COc2ccccc2OCC)sc2c1CC(C)(C)NC2(C)C,nt,nt,68*,98,10,100*
CC1CCN(CCCNC(=O)c2ccc3c(=O)n(Cc4ccc(Cl)cc4)c(=S)[nH]c3c2)CC1,-2,0,71*,98,14,11
CN(C)CCN(C(=O)/C=C/c1cccs1)c1nc2ccc(Br)cc2s1,-2,-1,33,101,5,nt
C[C@H]1[C@H](N(Cc2cccs2)Cc2cccs2)CC[C@@]23CCCN2C(=O)CCC[C@@H]13,nt,5,nt,nt,nt,nt
CCOc1ccc(OCc2ccc(C(=O)N3CCCC3)o2)cc1,0,6,0,99,-4,nt
CCOc1ccc(N(CC(=O)NCCSc2ccccn2)S(=O)(=O)c2ccc(Cl)cc2)cc1,-2,1,57*,98,2,-5
CCOC(=O)N1CCN(C(=O)c2ccccc2N(Cc2ccccc2)S(=O)(=O)c2ccccc2)CC1,0,-1,79*,99,12,-3
SMILES,PG9 Ab binder,NR1D1 modulator,Granule exo inh,ABCB6 inh MLPCN,VLA-4 inh,Exocytosis CP01
CN(C)CCCn1c2c3ccccc3ccc2c2oc(=O)c3ccccc3c21,1,0,56*,105,nt,23
CCC(C(=O)n1cccc1C#N)c1ccccc1C (configuration not stated),-1,1,70*,100,0,-5
O=C(CCN1CCCCC1)c1ccc2c(c1)OCO2,0,-5,80*,92,-6,13
CC(C)(C)NC(=O)C(OC(=O)c1cccs1)c1ccc(F)cc1 (configuration not stated),2,-2,66*,103,-15,-4
CCCCN(C)c1c(C)nc2ccc(C(=O)NCc3ccc4c(c3)OCO4)cn12,0,-2,60*,101,nt,-12
CN1CCN(c2ccc(NC(=O)c3ccc(-c4ccc(Cl)cc4)o3)cc2)CC1,0,-2,73*,96,2,91*
O=C(Nc1ccc(C(O)(C(F)(F)F)C(F)(F)F)cc1)c1ccc(Cl)cc1,nt,12,nt,nt,nt,nt
Cn1cc(CCOCc2ccc(Br)cc2)c2ccccc21,2,6,nt,nt,nt,nt
CC(Sc1nc2cc([N+](=O)[O-])ccc2n1-c1ccc(F)cc1)C(=O)NCc1ccc2c(c1)OCO2 (configuration not stated),-2,2,88*,100,10,-5
O=C(Nc1ccccc1F)O[C@@H]1CC[C@@]23CCCN2C(=O)CCC[C@H]3C1,nt,0,nt,nt,nt,nt
CCOC(=O)c1ccccc1OC(=O)CS(=O)c1ccccc1[N+](=O)[O-] (configuration not stated),-4,0,-1,94,2,nt
O=C(CCCN1CCOCC1)c1ccc2c(c1)OCCO2,-1,-4,-3,103,8,nt
O=C(c1ccco1)N1CCN(C(=O)c2cc(-c3ccccc3)nc3ccccc23)CC1,1,-2,-1,91,-3,nt
O=C(CSc1nnc(-c2ccc(Cl)cc2)n1Cc1ccco1)Nc1ccc2c(c1)OCCO2,1,2,1,95,-30,nt
CCOc1ccc2nc(N(CCCN(C)C)C(=O)c3ccc(S(=O)(=O)N4CCc5ccccc5C4)cc3)sc2c1,-1,0,68*,103,-5,84*
CC(C)(C)c1ccccc1OCC(=O)NCCC(=O)O,1,0,-3,101,-4,nt
COC(=O)[C@]12C[C@H](CC(=O)N3CCCC3)C(=O)N(CCc3ccc(OC)c(OC)c3)C1=C[C@H](C(C)(C)C)O[C@@H]2C,nt,0,nt,nt,nt,nt
Cc1cc2nc(/C=C/c3cccnc3)[nH]c2cc1C,-2,4,58*,99,3,-11
O=C(Nc1ccccc1)c1ccc(Br)c(S(=O)(=O)Nc2cccnc2)c1,-1,-5,2,102,12,nt
CN(CC1CCN(CCc2cccc(C(F)(F)F)c2)CC1)C(=O)c1ccc(F)cc1,0,0,48,95,8,nt
Cc1ccc(-c2nc3ncccn3c2NC(=O)c2cccc(C)c2)cc1,nt,-2,nt,nt,nt,nt
Cc1cccc(COCC(CC(C)C)N2CCN(C(=O)c3ccc(C(C)(C)C)cc3)CCC2=O)c1 (configuration not stated),-2,2,66*,97,nt,-4
